Only some compounds are listed: those with a hit (about 10% of all), similar ones and a draw of the others.
IMPase cell inh: membrane-permeable compound that blocks inositol monophosphatase. P97697. CHO-M1 cells, IP1 accumulation, HTRF TR-FRET ratio. inhibition (IP1 accumulation), % at 46.1 µM. 120,000 tested, under 10 active; active means well fitted curve in the direction sought with a large enough effect in the signal ratio, not every such curve was filed as active; inconclusive means small, poorly fitted or top-dose-only effect, or a change in a side signal; inactive means no such curve, though single readings can be large or run the other way; the % refers to the signal ratio;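 further: cells stimulated with carbachol in lithium chloride buffer; plate controls were DMSO basal wells for no effect and reference inhibitor wells for full effect; higher means more IMPase inhibition seen as more IP1 and lower FRET ratio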
Target sequence (P97697 whole entry, looked up): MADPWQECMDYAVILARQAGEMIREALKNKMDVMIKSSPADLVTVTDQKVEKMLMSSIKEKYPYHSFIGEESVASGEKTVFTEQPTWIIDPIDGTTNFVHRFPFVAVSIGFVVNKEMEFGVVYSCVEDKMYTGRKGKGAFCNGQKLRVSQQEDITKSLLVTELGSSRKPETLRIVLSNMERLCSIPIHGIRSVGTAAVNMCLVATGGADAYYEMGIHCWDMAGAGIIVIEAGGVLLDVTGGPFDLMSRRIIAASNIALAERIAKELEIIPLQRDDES
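Cellular IMPase inhibition is scored as a rise in cytosolic IP1, detected by competitive TR-FRET between d2-labelled IP1 and a europium anti-IP1 antibody. M1-expressing CHO cells were stimulated with carbachol for 30 min at 37C, with lithium (50 mM LiCl) present in the buffer.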
KinaseGlo FLuc: Kinase-Glo luciferase inhibition (counter-screen) | Potency, µM (doses to about 38.3 µM), without a hit: at the top dose activity change, negative = inhibition, most hits filed as inhibitors | 200,000 compounds, 0.28% hits | Q27757 | Kinase-Glo luciferase, ATP luminescence, 8 min; active means well fitted inhibition curve with a large enough effect; inconclusive means small, poorly fitted or top-dose-only effect; further: potency means the concentration at half of the fitted maximal effect; nearly all actives have a fitted effect of over 60% in size
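Substrate mix (final 50 mM imidazole pH 7.2, 50 mM KCl, 7 mM MgCl2, 10 uM ATP, 0.01% Tween 20, 0.05% BSA) plus pin-tool compound, then Kinase-Glo detection mix; 8 min ambient, luminescence read.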
PNC inhibitor: inhibitors of perinucleolar compartment assembly. PC3M PTB-GFP, PNC prevalence imaging, 16 h; hits give low values. activity change (PNC), negative = inhibition, % at 10 µM. 140,000 compounds, 3.1% hits. AID 2417;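 active means readout at or below -70, meaning at least 70% loss of cells showing the perinucleolar compartment, a nuclear body marking cancer cells; inconclusive means readout between -30 and a set limit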;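 further: plate controls were DMSO wells for no effect and camptothecin positive control wells for full effect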
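Compounds are pinned in duplicate onto adhered PC3M cells stably expressing GFP-tagged PTB and incubated 16 h at 37 C. Cells are then fixed, nuclei stained with Hoechst, and PNC-positive cells counted.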
ALDH1A1 block: blocks purified human ALDH1A1 activity; Purified ALDH1A1, NADH fluorescence, propionaldehyde substrate; P00352; 220,000 compounds, 7.3% hits; Potency, µM (titrated, usually from 75.3 µM), for inactives: top-dose activity, negative = inhibition, actives largely listed as inhibitors; AID 1030;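 further: potency means the concentration at half of the fitted maximal effect; plate controls were no enzyme wells and a reference inhibitor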
HPGD inh: blocks human HPGD enzyme activity; Potency, µM, without a hit: top-dose activity change, negative = inhibition, hits mostly inhibitors; AID 894; 150,000 compounds, 4.3% hits; P15428; purified HPGD, NADH fluorescence kinetic, PGE2 substrate; further: potency means the concentration at half of the fitted maximal effect
Target sequence (P15428 whole entry, looked up): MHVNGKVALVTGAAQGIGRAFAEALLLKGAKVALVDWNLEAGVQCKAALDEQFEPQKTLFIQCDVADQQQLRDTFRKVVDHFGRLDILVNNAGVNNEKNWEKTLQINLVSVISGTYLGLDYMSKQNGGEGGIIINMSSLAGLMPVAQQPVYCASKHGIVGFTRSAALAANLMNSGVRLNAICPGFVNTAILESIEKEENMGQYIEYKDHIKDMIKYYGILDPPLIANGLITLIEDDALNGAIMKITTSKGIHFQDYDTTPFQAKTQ
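NADH formation kinetics: reaction with 30 uM PGE2 and 1 mM NAD+ (final), 20 nM enzyme, Tris-HCl pH 8 with Tween 20, after 15 min compound preincubation at room temperature. Fluorescence change, last versus first of five reads.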
LMNA splice mod: LMNA splicing modulation. HeLa LMNA splicing GFP/RFP minigene ratio, 48 h. Potency, µM (series often up to 46.1 µM), for inactives: at the top dose ratio change, negative = inhibition, hits mostly inhibitors. 200,000 compounds, 0.01% hits. AID 1487; active means well fitted inhibition curve with a large enough effect in the signal ratio, with a control signal flat, not every such curve was filed as active; inconclusive means small, poorly fitted or top-dose-only effect, or effect the other way, or a change in a side signal; the % refers to the signal ratio; further: potency means the concentration at half of the fitted maximal effect
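S3 HeLa stable clones carrying a lamin A-EGFP splicing minigene plus DsRed2 were seeded at 600 cells/well in Opti-MEM with 2% FBS, pin-dosed and incubated 48 h at 37°C. Acumen cytometry (488 nm) gave the GFP/RFP total-intensity ratio.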
An asterisk follows results filed as active; ? = inconclusive; . = no result shown; [ ] = another dose, or the depositor's remark. Unless noted, the call rests on the fitted dose curve; in most records, active means well fitted inhibition curve with a large enough effect (not every such curve was filed as active); inconclusive means small, poorly fitted or top-dose-only effect, or another doubt; inactive means no such curve, though single readings can be large or run the other way. Unless noted, on the % scale 0 is the no-effect control and ±100 the full control effect.

SMILES | IMPase cell inh | KinaseGlo FLuc | PNC inhibitor | ALDH1A1 block | HPGD inh | LMNA splice mod
CN(Cc1ccco1)c1ncncc1-c1ccccc1C(F)(F)F | . | . | . | -2.8% | . | -4.4%
O=C(O)CCc1ccc(-c2cccs2)o1 | 4.7 | -0.2% | -13.5 | 1µM* | 22.4µM* | 1.4%
Cc1[nH]c(C)c(CN(C)C)c1CN(C)C | . | -11.8%[7.66 µM] | . | 8.9%[13.5 µM] | -6.4% | .
CC(=O)Nc1ccc(NC(=O)c2ccc(-n3c(C)ccc3C)cc2)cc1 | -1.0 | 5.5% | ? | 22.4µM* | 25.1µM* | 14.9%
Cc1nc(SC2CC(=O)N(c3ccccc3)C2=O)n[nH]1 (centres undefined) | . | 3.1% | . | 0.355µM* | . | .
CCOCC(=O)Nc1ccc(S(=O)(=O)N2CCOCC2)cc1 | -7.3 | -3.5% | -27.7 | 10µM* | -1.2% | -10.1%
CSCCC(NC(=O)OC(C)(C)C)C(=O)Oc1ccc2c(=O)c(-c3ccc4c(c3)OCCO4)coc2c1 (centres undefined) | -1.2 | -0.5% | 7.9 | 25.1µM* | -16.0% | ?
O=C(NNc1ccc([N+](=O)[O-])cc1)c1ccccc1Cl | . | 3.7% | . | -4.9% | . | .
CN(CCCNC(=O)c1cc2c(Cl)nc3ccccc3c2s1)Cc1ccccc1 | . | 0.2% | . | 28.2µM* | . | ?
CCN1C(=O)C2C(C1=O)N1C(c3ccccc3)C3C(=O)N(CC)C(=O)C3N1C2c1ccccc1 (centres undefined) | -1.9 | -3.3% | 25.8 | -6.1% | -5.3% | -9.1%
c1ccc2c3c([nH]c2c1)[C@@H]1[C@H]2CC[C@H]([C@H]4CCCN[C@H]42)N1CC3 | 3.6[20.6 µM] | 0.9%[17.1 µM] | . | -7.6%[20.9 µM] | ? | -16.3%
CCC1CCCCN1C(=O)Cn1c(=O)n(-c2ccccc2C(F)(F)F)c(=O)c2c(C)c(C(=O)N(C)C)sc21 (centres undefined) | . | . | . | . | . | 12.5%[46 µM]
CC1(C)CC(=O)C=C(NCc2ccccc2)C1 | 3.1 | 1.9% | ? | 11.5% | -13.1% | 13.7%
Cc1ccc(-c2ccc(C3C(C#N)=C(N)Oc4n[nH]c(C)c43)o2)cc1 (centres undefined) | 6.2 | -2.3% | ? | ? | -26.9% | ?
O=C(COc1ccc(Cl)cc1Cl)NC(=O)N1CCCCC1 | 0.6 | -7.5% | -22.7 | 4.0% | 15.8µM* | 10.3%
CN(C(=O)Cn1cc(S(=O)(=O)Cc2ccccc2Cl)c2ccccc21)c1ccccc1 | . | . | . | . | . | -3.6%[46 µM]
CC1=C(C(=O)OCc2ccc(C)cc2)C(c2ccccc2F)CC(=O)N1 (centres undefined) | 15.2 | . | . | . | . | .
Cc1ccccc1OCc1nnc(SCC(=O)Nc2ccc3c(c2)OCO3)n1C | 9.7 | 1.6% | 12.8 | 8.5% | -15.6% | 24.4%
O=C(Nc1nnc2n1CCS2)c1ccccc1C(F)(F)F | . | . | . | . | . | 0.3%[46 µM]
Cc1ccc(C(=O)N/N=C2\CCSC2)cc1[N+](=O)[O-] | . | 1.4% | 24.3 | 12.6µM* | -6.5% | -9.5%
COCCCNC(=O)C1CCN(Cc2cc3ccccc3n2Cc2cccc(Cl)c2)CC1 | . | . | . | . | . | -7.3%[46 µM]
COc1ccccc1C(=O)C1CCCN(C(=O)CCc2ccccn2)C1 (centres undefined) | . | 8.1% | . | 17.8µM* | . | .
O=C(O)c1cccc(Cn2c(Cl)c(/C=N/NC(=O)c3ccccc3)sc2=O)c1 | -3.6 | 0.5% | 28.7 | -0.1% | -28.5% | ?
CCCc1nc2sc3c(N4CCC(C)CC4)ncnc3c2c2c1CCCC2 | -0.7 | . | . | . | . | .
O=S(=O)(Nc1nc2ccccc2s1)c1cnc(Cl)c(Br)c1 | . | . | . | 20µM* | . | .
SMILES | IMPase cell inh | KinaseGlo FLuc | PNC inhibitor | ALDH1A1 block | HPGD inh | LMNA splice mod
Cc1ccc(C(=O)CC(=O)c2cccc(F)c2)c(O)c1 | -1.3 | -1.0% | 6.8 | -4.2% | 14.1µM* | ?
O=C(O)c1ccc(COc2ccccc2/C=C2\NC(=O)N(Cc3ccccc3F)C2=O)cc1 | . | -3.4% | . | ? | . | .
NC(=O)c1ccsc1NC(=O)c1ccc(S(=O)(=O)N2CCCc3ccccc32)cc1 | . | 0.6% | 19.2 | -16.4% | ? | ?
CC(=O)Nc1ccc(/C(C)=N\NC(=O)c2ccc(-c3ccccc3)cc2)cc1 | . | -0.1% | . | 22.4µM* | . | .
Cc1ccc(C(=O)CC2(O)C(=O)N(Cc3ccccc3)c3ccccc32)o1 (centres undefined) | 15.4 | 0.8% | 44.5 | 0.708µM* | -12.2% | -1.3%
CCn1c(CNC(=O)COc2ccc(C(C)C)cc2)nnc1SCC(=O)Nc1ccc(F)cc1 | 9.8 | -0.5% | 12.4 | 28.2µM* | -11.9% | -3.9%
O=C(C(Cc1ccccc1)n1cccc1)N1CCCCCC1 (centres undefined) | -1.9 | 3.1% | -17.2 | -1.5% | 28.2µM* | -6.3%
COc1ccc(Nc2ncnc3sc(-c4ccccc4)cc23)cc1 | ? | -6.3% | 63.3 | ? | ? | 19.7%
COCCNC(=O)Cn1c(=O)n(CCCCCC(=O)NCc2ccc3c(c2)OCO3)c(=O)c2sccc21 | . | -0.1% | . | -0.5% | . | .
CCN(CC)CCCNc1nc(-c2ccccc2)nc2ccccc12 | -6.3 | 0.0% | -100.0* | -2.9% | -13.0% | -16.0%
O=c1c(CCc2ccccc2)nc2cnc(Nc3ccccc3)nc2n1Cc1cccs1 | . | -0.4% | . | -3.8% | -9.2% | .
COc1ccc2c(c1)nc(SCC(=O)c1ccc(Br)s1)n2C | -25.2 | -8.5% | -23.7 | 28.2µM* | ? | -1.8%
O=C1CC(c2ccccc2)NC(=O)N1 (centres undefined) | -7.9 | -2.4% | -81.4* | 3.3% | -2.7% | -9.5%
CCOc1cc(C(=O)Nc2ccc3oc(-c4ccc(CC)cc4)nc3c2)cc(OCC)c1OCC | -5.6 | . | . | . | . | .
Cc1nc(N2CCC(C)CC2)c2c(C)c(C(=O)Nc3ccccc3C(F)(F)F)sc2n1 | . | 0.4% | . | ? | . | .
NCCCCNS(=O)(=O)c1cccc2c(Cl)cccc12 | 2.8 | -2.4% | . | -7.9% | -19.0% | ?
Cc1[nH]nc2c1C(c1ccc(-c3ccccc3C#N)o1)C(C#N)=C(N)O2 (centres undefined) | 6.2 | . | -28.9 | 11.2µM* | . | -19.9%
CCOc1ccc(N2C(=O)/C(=C/c3ccccc3OCC(=O)OC)N(CC(=O)OC)C2=S)cc1 | . | 2.7% | . | ? | . | .
CCSc1nnc(NC(=O)c2nn(C(C)C)c(=O)c3ccccc23)s1 | -5.4 | 1.4% | ? | 25.1µM* | -15.9% | -10.3%
Cn1c(SCC(=O)c2ccccc2)nnc1-c1cccnc1 | 5.6 | -3.5% | ? | ? | -10.8% | 8.5%
